Results taken from PubChem BioAssay AID1159580 (chemical genetic matrix, 2015).
In all, about 5,500 compounds went through this assay and about 2,000 (36%) were called active. Not shown: some 18% with an inconclusive outcome. Cut-off read from the data, not from the text of the source: active = normalized growth mostly below about 0.91 (no sharp cut-off); inconclusive = no clear call, values can overlap the other calls; inactive = mostly above about 0.92. The list shows a part of the results.

Test: chemical genetic growth profiling, strain panel (AID 1159580);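 note: tested at 20 µM; growth read once vehicle control cultures reached saturation at 30 °C; 1 = growth at the plate median or of vehicle wells; lower values mean less growth of the strain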
Settings: S. cerevisiae deletion strains, growth OD

Measured: normalized growth

NC(=NCCC[C@H](N)C(=O)O)NO
inactive: locus YAL013W, strain DEP1, hits give low values 1.03 | locus YAL040C, strain CLN3, hits give low values 1 | locus YCL061C, strain MRC1 (second series), hits give low values 1.01 | locus YDR363W, strain ESC2, hits give low values 1.02 | locus YER002W, strain NOP16, hits give low values 1.01 | locus YGR078C, strain PAC10, hits give low values 1.02 | locus YNL128W, strain TEP1, hits give low values 1 | locus YNL175C, strain NOP13, hits give low values 1 | locus YNL197C, strain WHI3, hits give low values 1.01 | locus YNL224C, strain SQS1, hits give low values 0.992 | locus YOR083W, strain WHI5 (second series), hits give low values 1.01 | locus YPL241C, strain CIN2, hits give low values 1.01

CC(C)[C@H](N)C(=O)OCCOCn1cnc2c(=O)[nH]c(N)nc21
inactive: locus YAL021C, strain ccr4, hits give low values 1.06 | locus YAL026C, strain drs2, hits give low values 1.02 | locus YAL030W, strain snc1, hits give low values 1.03 | locus YBL061C, strain skt5, hits give low values 1.02 | locus YBR009C, strain hhf1, hits give low values 0.961 | locus YBR023C, strain chs3, hits give low values 1.02 | locus YBR171W, strain sec66, hits give low values 1.01 | locus YBR231C, strain swc5, hits give low values 0.934 | locus YBR279W, strain paf1, hits give low values 1.02 | locus YCL011C, strain gbp2, hits give low values 1.01 | locus YCL016C, strain dcc1, hits give low values 1.05 | locus YCL069W, strain vba3, hits give low values 1 | locus YCR088W, strain abp1, hits give low values 1.02 | locus YDL005C, strain med2, hits give low values 1.02 | locus YDL040C, strain nat1, hits give low values 0.998 | locus YDR001C, strain nth1, hits give low values 1.01 | locus YDR069C, strain doa4, hits give low values 1 | locus YDR137W, strain rgp1, hits give low values 1.08 | locus YDR159W, strain sac3, hits give low values 0.94 | locus YDR195W, strain ref2 0.973 | locus YDR297W, strain sur2, hits give low values 1 | locus YDR334W, strain swr1, hits give low values 1.01 | locus YDR335W, strain msn5, hits give low values 1.01 | locus YDR392W, strain spt3, hits give low values 1.03 | locus YEL003W, strain gim4, hits give low values 0.996 | locus YEL037C, strain rad23, hits give low values 1.01 | locus YEL061C, strain CIN8 (second series), hits give low values 1 | locus YER015W, strain faa2, hits give low values 1.01 | locus YER016W, strain bim1, hits give low values 1.05 | locus YER111C, strain swi4, hits give low values 1.03 | locus YER155C, strain BEM2 (second series), hits give low values 1.11 | locus YFR010W, strain ubp6, hits give low values 0.974 | locus YGL167C, strain pmr1, hits give low values 1.01 | locus YGL173C, strain kem1, hits give low values 1.01 | locus YGL227W, strain vid30, hits give low values 1.01 | locus YGL240W, strain doc1, hits give low values 0.993 | locus YGL253W, strain hxk2, hits give low values 0.981 | locus YHR013C, strain ard1, hits give low values 1.02 | locus YHR027C, strain rpn1, hits give low values 1.01 | locus YHR030C, strain SLT2, hits give low values 1.07 | locus YHR079C, strain IRE1, hits give low values 1.07 | locus YHR142W, strain chs7, hits give low values 0.988 | locus YJL092W, strain hpr5, hits give low values 1.01 | locus YJL095W, strain BCK1 (second series), hits give low values 1.04 | locus YJL095W, strain BCK1, hits give low values 1.02 | locus YJL115W, strain asf1, hits give low values 1.01 | locus YJL129C, strain trk1, hits give low values 0.982 | locus YJL154C, strain vps35, hits give low values 1.01 | locus YJL164C, strain tpk1, hits give low values 0.995 | locus YJL166W, strain qcr8, hits give low values 1.03 | locus YJL187C, strain SWE1, hits give low values 1 | locus YJR066W, strain TOR1, hits give low values 0.99 | locus YKL160W, strain elf1, hits give low values 1.06 | locus YKR026C, strain gcn3, hits give low values 1.01 | locus YKR091W, strain srl3, hits give low values 1.01 | locus YLL001W, strain dnm1, hits give low values 0.96 | locus YLL026W, hits give low values 1.01 | locus YLL041C, strain sdh2, hits give low values 1.03 | locus YLR027C, strain aat2, hits give low values 1.01 | locus YLR113W, strain HOG1, hits give low values 0.977 | locus YLR221C, strain rsa3, hits give low values 0.96 | locus YLR258W, strain gsy2, hits give low values 1.03 | locus YLR262C, strain YPT6 (second series), hits give low values 1.01 | locus YLR320W, strain mms22, hits give low values 0.971 | locus YLR342W, strain FKS1, hits give low values 1.03 | locus YLR357W, strain rsc2, hits give low values 1.04 | locus YLR370C, strain arc18, hits give low values 1.03 | locus YLR384C, strain iki3, hits give low values 1.03 | locus YML120C, strain ndi1, hits give low values 0.969 | locus YMR058W, strain fet3, hits give low values 1.04 | locus YMR125W, strain sto1, hits give low values 1.04 | locus YMR129W, hits give low values 1.02 | locus YMR205C, strain PFK2, hits give low values 1.01 | locus YMR231W, strain pep5, hits give low values 1 | locus YNL071W, strain lat1, hits give low values 1.02 | locus YNL183C, strain NPR1, hits give low values 0.946 | locus YNL209W, strain ssb2, hits give low values 1.02 | locus YNL248C, strain rpa49, hits give low values 1.04 | locus YNL322C, strain KRE1 (second series), hits give low values 1.04 | locus YNR049C, strain mso1, hits give low values 0.998 | locus YOR001W, strain rrp6, hits give low values 0.943 | locus YOR070C, strain gyp1, hits give low values 1.03 | locus YOR080W, strain dia2, hits give low values 1.01 | locus YOR083W, strain WHI5, hits give low values 0.992 | locus YOR106W, strain vam3, hits give low values 1.02 | locus YOR231W, strain MKK1, hits give low values 1.04 | locus YOR265W, strain rbl2, hits give low values 1.01 | locus YOR270C, strain vph1, hits give low values 0.864 | locus YOR290C, strain snf2, hits give low values 1.05 | locus YPL051W, strain arl3, hits give low values 1.04 | locus YPL078C, strain atp4, hits give low values 1.04 | locus YPL106C, strain sse1, hits give low values 1.06 | locus YPL240C, strain hsp82, hits give low values 1.01 | locus YPL256C, strain CLN2, hits give low values 1.08
